Results taken from PubChem BioAssay (EPA / NIEHS).
Records with an inconclusive call do not appear. Active and inactive are the calls of the source. Rule for the calls, unless noted: active = hit-call score of the fitted dose curve at least 0.9, where 1 is the maximum; inactive = score below 0.9.

Tests used:
[1] = read-out: Pyruvate Dehydrogenase Kinase 4 (PDK4), PDK4 (gene 5166); assay: LTEA_HepaRG_PDK4: Life Technologies and Expression Analysis (LTEA) Assay for Pyruvate Dehydrogenase Kinase 4 (PDK4) using HepaRG (AID 2283525); details: mRNA level, 48 h; actives raise or lower the signal
Outline: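 HepaRG (human liver line), 48 h chemical exposure, 8-pt half-log CRC top 100 uM, 0.5% DMSO vehicle, duplicates. Readout: TaqMan qRT-PCR of PDK4 mRNA, housekeeping-normalized; gain/loss fit relative to DMSO baseline.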

[2] = read-out: NAD(P)H dehydrogenase [quinone] 1 (NQO1), NQO1 (gene 1728); assay: LTEA_HepaRG_NQO1: Life Technologies and Expression Analysis (LTEA) Assay for NAD(P)H dehydrogenase [quinone] 1 (NQO1) using HepaRG (AID 2283526); details: mRNA level, 48 h; actives raise or lower the signal
Outline: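 Transcript induction or suppression is quantified by qRT-PCR in human HepaRG liver cells dosed for 48 hours. Eight half-log concentrations topping at 100 uM are used, with 0.5% DMSO as vehicle and baseline.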

[3] = read-out: Nuclear factor erythroid 2-related factor 2 (Homo sapiens) (UniProt Q16236); assay: LTEA_HepaRG_NFE2L2: Life Technologies and Expression Analysis (LTEA) Assay for Nuclear factor erythroid 2-related factor 2 (NFE2L2) Transcription Factor using HepaRG (AID 2283527); details: mRNA level, 48 h; actives raise or lower the signal
Outline: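 HepaRG, 48 h dosing, 8-pt half-log series from 100 uM in 0.5% DMSO, duplicates. Read-out: NFE2L2 mRNA by qRT-PCR (ACTB/GAPDH/POLR2A normalization). Bidirectional curve fit vs DMSO baseline.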

[4] = read-out: Signal transducer and activator of transcription 3 (Homo sapiens) (UniProt P40763); assay: LTEA_HepaRG_STAT3: Life Technologies and Expression Analysis (LTEA) Assay for Signal transducer and activator of transcription (STAT3) using HepaRG (AID 2283529); details: mRNA level, 48 h; actives raise or lower the signal
Outline: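 HepaRG, 48 h exposure, 8-pt half-log series (top 100 uM), 0.5% DMSO vehicle, duplicates. Readout: STAT3 transcript by Fluidigm qRT-PCR, housekeeping-normalized; bidirectional fit vs DMSO baseline.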

[5] = read-out: solute carrier (SLCO1B1), SLCO1B1 (gene 10599); assay: LTEA_HepaRG_SLCO1B1: Life Technologies and Expression Analysis (LTEA) Assay for solute carrier (SLCO1B1) using HepaRG (AID 2283530); details: mRNA level, 48 h; actives raise or lower the signal
Outline: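 HepaRG, serum-free induction medium, 48 h dosing, 8-pt half-log from 100 uM, 0.5% DMSO vehicle, duplicates. Readout: SLCO1B1 mRNA, qRT-PCR, ACTB/GAPDH/POLR2A normalization; up or down fit vs DMSO.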

[6] = read-out: sulfotransferase 2A1 (SULT2A1), SULT2A1 (gene 6822); assay: LTEA_HepaRG_SULT2A1: Life Technologies and Expression Analysis (LTEA) Assay for sulfotransferase 2A1 (SULT2A1) using HepaRG (AID 2283531); details: mRNA level, 48 h; actives raise or lower the signal
Outline: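 Transcript levels of SULT2A1, quantified by qRT-PCR and normalized to three housekeeping genes, serve as the readout. Human HepaRG cultures receive test chemicals for 48 h at up to 100 uM in half-log steps, with 0.5% DMSO vehicle.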

[7] = read-out: Transforming Growth Factor (TGFA), TGFA (gene 7039); assay: LTEA_HepaRG_TGFA: Life Technologies and Expression Analysis (LTEA) Assay for Transforming Growth Factor (TGFA) using HepaRG (AID 2283532); details: mRNA level, 48 h; actives raise or lower the signal
Outline: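 qRT-PCR read-out of TGFA transcript, normalized to three housekeeping genes, fitted bidirectionally against 0.5% DMSO baseline. Human HepaRG cultures received chemicals for 48 h at eight half-log concentrations, top 100 uM.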

[8] = read-out: Transforming Growth Factor (TGFB1), TGFB1 (gene 7040); assay: LTEA_HepaRG_TGFB1: Life Technologies and Expression Analysis (LTEA) Assay for Transforming Growth Factor (TGFB1) Transporter using HepaRG (AID 2283533); details: mRNA level, 48 h; actives raise or lower the signal
Outline: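 HepaRG, 48 h post-plating, switched to serum-free induction medium; chemicals 100 uM top, half-log, 8 pts, 0.5% DMSO, dup; 48 h exposure; RNA → Fluidigm TaqMan qRT-PCR; norm ACTB/GAPDH/POLR2A; bidirectional fit vs DMSO.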

TIMP1, TIMP1 (gene 7076) = assay: LTEA_HepaRG_TIMP1: Life Technologies and Expression Analysis (LTEA) Assay for TIMP1 using HepaRG (AID 2283534); details: mRNA level, 48 h; actives raise or lower the signal
Outline: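 Readout is TIMP1 mRNA level measured by qRT-PCR and normalized to three housekeeping genes. Human HepaRG cells were treated for 48 h in duplicate at eight concentrations up to 100 uM (0.5% DMSO); gain or loss fitted against DMSO.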

[9] = read-out: Tumor necrosis factor receptor 1 (TNFRSF1A), TNFRSF1A (gene 7132); assay: LTEA_HepaRG_TNFRSF1A: Life Technologies and Expression Analysis (LTEA) Assay for Tumor necrosis factor receptor 1 (TNFRSF1A) using HepaRG (AID 2283535); details: mRNA level, 48 h; actives raise or lower the signal
Outline: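 Read-out is TNFRSF1A transcript level by TaqMan qRT-PCR, normalized to three housekeeping genes, scored as gain or loss of signal versus 0.5% DMSO. Human HepaRG cells received test chemicals for 48 h at up to 100 uM (half-log series).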

[10] = read-out: Thyroid Hormone Responsive (THRSP), THRSP (gene 7069); assay: LTEA_HepaRG_THRSP: Life Technologies and Expression Analysis (LTEA) Assay for Thyroid Hormone Responsive (THRSP) using HepaRG (AID 2283536); details: mRNA level, 48 h; actives raise or lower the signal
Outline: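 qRT-PCR read-out (Fluidigm TaqMan), housekeeping-normalized (ACTB/GAPDH/POLR2A). HepaRG, 48 h chemical exposure, 8-pt half-log series from 100 uM in 0.5% DMSO, duplicates. Bidirectional curve fit vs 0.5% DMSO baseline.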

[11] = read-out: Cellular tumor antigen p53 (Homo sapiens) (UniProt P04637); assay: LTEA_HepaRG_TP53: Life Technologies and Expression Analysis (LTEA) Assay for Tumor Protein P53 (TP53) using HepaRG (AID 2283537); details: mRNA level, 48 h; actives raise or lower the signal
Outline: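 TP53 transcript measured by qRT-PCR, normalized to three housekeeping genes, after 48 h treatment of human HepaRG cultures with chemicals from 100 uM downward in half-log steps (0.5% DMSO vehicle, serum-free induction medium). Up- or down-regulation fitted against DMSO.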

[12] = read-out: UDP glucuronosyltransferase (UGT1A1), UGT1A1 (gene 54658); assay: LTEA_HepaRG_UGT1A1: Life Technologies and Expression Analysis (LTEA) Assay for UDP glucuronosyltransferase (UGT1A1) using HepaRG (AID 2283538); details: mRNA level, 48 h; actives raise or lower the signal
Outline: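 Cells are plated, cultured 48 h, switched to serum-free induction medium, then dosed 48 h at eight concentrations (max 100 uM, 0.5% DMSO). RNA is isolated and UGT1A1 expression measured by qRT-PCR; changes versus DMSO are fitted in both directions.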

[13] = read-out: UDP glucuronosyltransferase (UGT1A6), UGT1A6 (gene 54578); assay: LTEA_HepaRG_UGT1A6: Life Technologies and Expression Analysis (LTEA) Assay for UDP glucuronosyltransferase (UGT1A6) using HepaRG (AID 2283539); details: mRNA level, 48 h; actives raise or lower the signal
Outline: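 HepaRG, 48 h post-plating switch to serum-free induction medium; chemical 48 h, 100 uM top, half-log x8, duplicate, 0.5% DMSO. Phenobarbital 1mM induction control. UGT1A6 mRNA by TaqMan qRT-PCR; gain/loss fit vs DMSO.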

[14] = read-out: X-box binding protein 1 (XBP1), XBP1 (gene 7494); assay: LTEA_HepaRG_XBP1: Life Technologies and Expression Analysis (LTEA) Assay for X-box binding protein 1 (XBP1) using HepaRG (AID 2283540); details: mRNA level, 48 h; actives raise or lower the signal
Outline: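 Transcript levels of XBP1, measured by qRT-PCR and normalised to three housekeeping genes, were fitted bidirectionally relative to 0.5% DMSO controls. Human HepaRG cells received eight-point half-log dilutions from 100 uM for 48 h.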

[15] = LTEA_HepaRG_LDH_cytotoxicity: Cytotoxicity Assessment in the Life Technologies and Expression Analysis (LTEA) Assay (AID 2283563; active = hit-call score of the fitted dose curve at least 0.9, where 1 is the maximum)
Outline: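 Cells were thawed and plated for 48 h. Medium was then replaced with serum-free induction medium. Chemicals (8 half-log points, maximum 100 uM, 0.5% DMSO) were added in duplicate for 48 h, after which spent medium was assayed for LDH.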

[16] = read-out: solute carrier (SLC22A1), SLC22A1 (gene 6580); assay: LTEA_HepaRG_SLC22A1: Life Technologies and Expression Analysis (LTEA) Assay for solute carrier (SLC22A1) using HepaRG (AID 2283524); details: mRNA level, 48 h; actives raise or lower the signal
Outline: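 qRT-PCR readout (TaqMan, Fluidigm arrays) of SLC22A1 transcript, normalized to three housekeeping genes; bidirectional curve fit relative to 0.5% DMSO vehicle. Differentiated human HepaRG cells, 48 h chemical exposure, top concentration 100 uM, half-log steps, eight points.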

[17] = ATG_XTT_Cytotoxicity: Cytotoxicity Assessment in the Attagene TRANS-FACTORIAL HepG2 Assay (AID 2283584; active = hit-call score of the fitted dose curve at least 0.9, where 1 is the maximum)
Outline: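 Cells: human HepG2, transiently transfected with MRTU reporter constructs. Exposure 24 h. Readout: XTT, cell number. Baseline/neg ctrl DMSO; loss-of-signal scored.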

[18] = TOX21_p53_BLA_p2_viability: Viability Assessment in the Tox21 HCT-116 p53 Agonism Beta-lactamase Assay, Phase 2 (AID 2283591; active = hit-call score of the fitted dose curve at least 0.9, where 1 is the maximum;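 note: compound exposure lasted 16 h at 37 °C; actives lower the ATP signal meaning cytotoxicity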)
Outline: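 HCT116 p53-bla cells, 4000/well, dosed after 5 h plating (217-fold dilution of DMSO stocks) and incubated 16 h at 37C. Viability taken as cellular ATP by CellTiter-Glo luminescence after 30 min RT; signal loss marks cytotoxicity.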

[19] = read-out: succinate dehydrogenase complex iron sulfur subunit B (SDHB), SDHB (gene 6390); assay: LTEA_HepaRG_SDHB: Life Technologies and Expression Analysis (LTEA) Assay for succinate dehydrogenase complex iron sulfur subunit B (SDHB) using HepaRG (AID 2283528); details: mRNA level, 48 h; actives raise or lower the signal
Outline: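 SDHB transcript level read by TaqMan qRT-PCR, housekeeping-normalised (ACTB, GAPDH, POLR2A), after 48 h chemical treatment of plated HepaRG cells; eight concentrations top 100 uM, half-log steps, 0.5% DMSO, duplicates; fitted both directions against DMSO.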

Measured: AC50

Chain of Cellular tumor antigen p53 (Homo sapiens) (P04637 whole entry, looked up): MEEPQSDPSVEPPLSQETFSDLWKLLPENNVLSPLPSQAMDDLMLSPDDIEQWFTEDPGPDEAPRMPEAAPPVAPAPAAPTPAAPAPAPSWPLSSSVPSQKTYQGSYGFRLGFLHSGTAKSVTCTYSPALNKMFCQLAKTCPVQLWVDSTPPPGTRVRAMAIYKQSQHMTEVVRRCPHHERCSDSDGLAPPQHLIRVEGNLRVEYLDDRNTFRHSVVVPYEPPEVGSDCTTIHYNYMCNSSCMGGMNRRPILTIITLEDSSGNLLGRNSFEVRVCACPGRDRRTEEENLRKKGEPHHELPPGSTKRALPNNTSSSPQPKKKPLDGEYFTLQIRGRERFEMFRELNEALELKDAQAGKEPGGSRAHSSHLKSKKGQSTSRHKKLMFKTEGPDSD
Chain of Nuclear factor erythroid 2-related factor 2 (Homo sapiens) (Q16236 whole entry, looked up): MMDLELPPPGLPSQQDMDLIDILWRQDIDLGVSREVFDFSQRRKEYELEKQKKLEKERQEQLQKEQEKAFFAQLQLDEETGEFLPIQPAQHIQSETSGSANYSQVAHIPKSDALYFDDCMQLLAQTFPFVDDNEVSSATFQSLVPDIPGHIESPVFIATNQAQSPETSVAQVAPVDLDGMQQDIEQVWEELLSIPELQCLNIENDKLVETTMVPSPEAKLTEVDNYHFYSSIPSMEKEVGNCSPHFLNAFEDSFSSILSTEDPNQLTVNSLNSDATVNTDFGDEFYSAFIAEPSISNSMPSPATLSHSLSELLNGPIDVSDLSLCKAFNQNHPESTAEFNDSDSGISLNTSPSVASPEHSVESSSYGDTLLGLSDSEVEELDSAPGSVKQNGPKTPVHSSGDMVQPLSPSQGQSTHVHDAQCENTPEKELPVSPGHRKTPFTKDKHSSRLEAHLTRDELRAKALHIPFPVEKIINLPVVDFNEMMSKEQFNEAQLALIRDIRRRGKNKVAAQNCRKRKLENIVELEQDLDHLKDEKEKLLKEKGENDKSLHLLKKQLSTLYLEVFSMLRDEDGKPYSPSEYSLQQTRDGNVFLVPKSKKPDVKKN
Chain of Signal transducer and activator of transcription 3 (Homo sapiens) (P40763 whole entry, looked up): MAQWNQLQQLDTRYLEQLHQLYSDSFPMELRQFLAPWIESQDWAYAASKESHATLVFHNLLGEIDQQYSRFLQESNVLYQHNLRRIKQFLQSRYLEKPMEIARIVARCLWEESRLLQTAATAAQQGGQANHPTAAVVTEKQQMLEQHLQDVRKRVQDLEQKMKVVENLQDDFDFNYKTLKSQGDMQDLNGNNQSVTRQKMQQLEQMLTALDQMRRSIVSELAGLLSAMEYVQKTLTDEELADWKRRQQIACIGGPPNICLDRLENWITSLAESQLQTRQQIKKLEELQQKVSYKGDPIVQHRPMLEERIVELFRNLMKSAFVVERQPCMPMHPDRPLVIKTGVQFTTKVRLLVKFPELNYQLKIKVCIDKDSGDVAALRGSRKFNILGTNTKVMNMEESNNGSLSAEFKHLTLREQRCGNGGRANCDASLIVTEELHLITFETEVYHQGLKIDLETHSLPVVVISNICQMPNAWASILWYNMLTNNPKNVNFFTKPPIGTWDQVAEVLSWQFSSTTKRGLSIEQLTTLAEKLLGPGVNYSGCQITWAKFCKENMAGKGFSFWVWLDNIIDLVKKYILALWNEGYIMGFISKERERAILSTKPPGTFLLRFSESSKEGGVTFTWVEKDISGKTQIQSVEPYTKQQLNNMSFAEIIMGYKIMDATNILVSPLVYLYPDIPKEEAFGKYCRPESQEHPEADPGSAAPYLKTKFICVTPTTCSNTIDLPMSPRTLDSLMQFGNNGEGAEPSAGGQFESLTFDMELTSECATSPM

COc1ccc(C(=O)Nc2nc3ccccc3c(NCc3ccccc3)c2C#N)cc1
active: [3] 20.9 µM | [5] 16.3 µM | [6] 21.2 µM | [8] 7.58 µM | [10] 13.6 µM | [12] 3.8 µM | [14] 13.2 µM
not listed: [16] | [17] | [18] | [19]
inactive: all other assays above

O=C(O)CN(CC(=O)O)CC(=O)O
not listed: [5] | [19]
inactive: all other assays above

CCCCC(CC)COC(=O)CCCCCCCC(=O)OCC(CC)CCCC (configuration not stated)
not listed: [10] | [16]
inactive: all other assays above
